The test concerns the target T1, UniProt Q8TD55|Q8TD55-2.
T1 sequence (whole entry): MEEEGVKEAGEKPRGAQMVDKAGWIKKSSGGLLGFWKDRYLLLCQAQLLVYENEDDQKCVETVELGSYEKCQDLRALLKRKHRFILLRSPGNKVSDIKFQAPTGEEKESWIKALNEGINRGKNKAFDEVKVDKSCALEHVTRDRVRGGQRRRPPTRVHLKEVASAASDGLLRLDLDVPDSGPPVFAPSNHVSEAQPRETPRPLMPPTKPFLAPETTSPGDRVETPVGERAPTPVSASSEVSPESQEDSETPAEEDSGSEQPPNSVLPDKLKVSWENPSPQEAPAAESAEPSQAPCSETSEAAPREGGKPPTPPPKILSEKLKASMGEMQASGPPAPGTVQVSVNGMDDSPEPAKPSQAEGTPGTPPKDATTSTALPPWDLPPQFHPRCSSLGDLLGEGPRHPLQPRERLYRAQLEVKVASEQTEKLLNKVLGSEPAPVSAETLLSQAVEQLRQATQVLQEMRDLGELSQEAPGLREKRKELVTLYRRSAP
The test can be described thus: NP40-soluble protein abundance relative to vehicle (solubility fold change) (ratio); higher = more soluble protein in presence of GTP. Here is the method:
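Solubility proteome profiling in Jurkat crude lysate. Lysate was treated with Mg-GTP (0.1-10 mM) for 10 min at room temperature and 3 min at 37 °C, then solubilised with 0.8% NP40 and benzonase, followed by ultracentrifugation. Proteins were quantified by TMT10 LC-MS/MS; the value is the NP40-soluble abundance relative to the NP40-processed vehicle, from 3 independent experiments.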

Structures are written as SMILES. ± gives the standard deviation of the averaged measurements. The full data set covers some 5,400 targets. This sample favours those with the largest changes.

Take `Nc1nc2c(ncn2[C@@H]2O[C@H](COP(=O)(O)OP(=O)(O)OP(=O)(O)O)[C@@H](O)[C@H]2O)c(=O)[nH]1` [guanosine triphosphate]: the NP40-soluble protein abundance by setting is: (concentration: 0.1mM) 1.07 ± 0.12; (concentration: 0.5mM) 0.933 ± 0.0094; (concentration: 1mM) 1.12 ± 0.072; (concentration: 2mM) 0.933 ± 0.018; (concentration: 4mM) 0.96 ± 0.072; (concentration: 6mM) 0.918 ± 0.046. The NP40-soluble protein abundance reads like this: (concentration: 8mM) 0.943 ± 0.13; (concentration: 10mM) 1.03 ± 0.097.

The values are drawn from the supplement of paper PMC6411743.
